Drawing on PubChem BioAssay AID999 (SRMLSC, 2007), this text covers viability for 30 molecules.

The structures appear in SMILES notation. Active and inactive are the calls of the source.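 The calls were made as follows: active = viability at or below 21.59%, 3 SD under the median of tested compounds; inactive = the rest.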

The test is described as follows: viability loss in PTEN-deleted cells – cell-based, validation, diverse DP compound set (AID 999).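 Also: 100% = median luminescence of untreated cell control wells and 0% = no signal.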 Conditions: HCT116 PTEN-null viability, CellTiter-Glo, 60 h; at 10 µM; stronger effect = lower value. On the technique in general: ATP-based viability assays read luminescence as a measure of living cells.
In the case of `CC[C@@]1([C@@H]2O[C@@H]([C@H]3O[C@@](O)(CO)[C@H](C)C[C@@H]3C)C[C@@H]2C)CC[C@H]([C@]2(C)CC[C@]3(C[C@H](O)[C@@H](C)[C@@H]([C@@H](C)[C@@H](OC)C(C)C(=O)O)O3)O2)O1` (stereo not given in full), the viability is 63.5% (inactive).

On to `Cn1cnc2c(NCc3ccccc3)nc(NCCO)nc21`, for which the viability is 90.6% (inactive).

For the molecule `CCOC(=O)c1c(N)sc(C)c1-c1ccccc1`, the viability is 105% (inactive).

On to `C=C1C(=O)[C@]23[C@H](O)[C@H]1CC[C@H]2[C@@]12COC3(O)[C@H](O)[C@@H]1C(C)(C)CC[C@@H]2O`, for which the viability was 76.4% (inactive).

In the case of `C[C@@]12C=Cc3occc3C1CC[C@@]13C[C@@H](CCC12)[C@@](O)(CO)C3` (stereo not given in full), the viability was 93.5% (inactive).

Consider `COc1ccc(CCN(C)CCCC(C#N)(c2ccc(OC)c(OC)c2)C(C)C)cc1OC` (stereo not given), for which the viability was 85.1% (inactive).

For the molecule `O=C1CCC(N2C(=O)c3ccccc3C2=O)C(=O)N1` (stereo not given), the viability was 96.8% (inactive).

Consider `CC(C)=CCC[C@](C)(O[C@@H]1O[C@H](CO)[C@@H](O)[C@H](O)[C@H]1O)[C@H]1CC[C@]2(C)[C@@H]1[C@H](O)C[C@@H]1[C@@]3(C)CC[C@H](O[C@@H]4O[C@H](CO)[C@@H](O)[C@H](O)[C@H]4O[C@@H]4O[C@H](CO)[C@@H](O)[C@H](O)[C@H]4O)C(C)(C)[C@@H]3[C@@H](O)C[C@]12C`, for which the viability is 92% (inactive).

In the case of `Nc1ccn([C@H]2CC[C@@H](CO)O2)c(=O)n1`, the viability was 93.9% (inactive).

`COC(=O)C1=C(C)NC(C)=C(C(=O)OCCNCc2ccccc2)C1c1cccc([N+](=O)[O-])c1` (stereo not given): the viability is 65.3% (inactive).

As to `NC(=NCc1ccccc1)NC(=O)c1nc(Cl)c(N)nc1N`, the viability is 77.3% (inactive).

`Cc1c(C)c2c(c(C)c1O)CCC(C)(COc1ccc(CC3SC(=O)NC3=O)cc1)O2` (stereo not given): the viability is 79.8% (inactive).

As for `O=C(O)c1cc(=O)c2c(OCC(O)COc3cccc4oc(C(=O)O)cc(=O)c34)cccc2o1`, the viability was 98.8% (inactive).

As to `O=c1[nH]cc(F)c(=O)[nH]1`, the viability was 58.9% (inactive).

Turning to `C=C(C)[C@H]1CC=C(CO)CC1`, the viability was 96% (inactive).

In the case of `C=C(CCC12O[C@H](C(=O)O)[C@@](O)(C(=O)O)[C@](C(=O)O)(O1)[C@H](OC(=O)/C=C/[C@@H](C)C[C@@H](C)CC)[C@H]2O)[C@@H](OC(C)=O)[C@H](C)Cc1ccccc1`, the viability is 98.3% (inactive).

Regarding `CC(C)C[C@H]1C(=O)N2CCC[C@H]2[C@]2(O)O[C@](NC(=O)[C@@H]3C=C4c5cccc6[nH]c(Br)c(c56)C[C@H]4N(C)C3)(C(C)C)C(=O)N12`, the viability is 76.4% (inactive).

Consider `CSc1ccc(/C=C2/C(C)=C(CC(=O)O)c3cc(F)ccc32)cc1`, for which the viability was 98% (inactive).

Consider `CNCCC(Oc1ccc(C(F)(F)F)cc1)c1ccccc1` (stereo not given), for which the viability is 85.8% (inactive).

Regarding `O=c1c(O)c(-c2ccc(O)c(O)c2)oc2cc(O)cc(O)c12`, the viability is 72.4% (inactive).

Consider `O=c1c(-c2ccc(O)cc2)coc2cc(O)cc(O)c12`, for which the viability is 87.8% (inactive).

For `COc1cc(-c2ccc(=O)[nH]n2)ccc1OC(F)F`, the viability is 94.7% (inactive).

For the molecule `C[C@H]1c2cccc(O)c2C(O)=C2C(=O)[C@]3(O)C(O)=C(C(N)=O)C(=O)[C@@H](N(C)C)[C@@H]3[C@@H](O)[C@@H]21`, the viability is 90.5% (inactive).

Consider `O=C1OC2(c3ccc(O)cc3Oc3cc(O)ccc32)c2ccccc21`, for which the viability is 96% (inactive).

For `C/C(=C\CNc1ncnc2c1ncn2[C@@H]1O[C@H](CO)[C@@H](O)[C@H]1O)CO`, the viability was 91.5% (inactive).

Take `O=C1OC(c2cc(I)c(O)c(I)c2)(c2cc(I)c(O)c(I)c2)c2ccccc21`: the viability is 93.5% (inactive).

Regarding `O=c1c(-c2ccc(O)cc2)coc2cc(O)ccc12`, the viability is 89.7% (inactive).

Consider `COc1cc(Cc2cnc(N)nc2N)cc(OC)c1OC`, for which the viability was 102% (inactive).

On to `O=C(O)c1ccccc1O`, for which the viability was 98.7% (inactive).

Turning to `C[C@@H]1C(=O)O[C@@H]2CC34C5CC(C(C)(C)C)[C@]36C(O)C(=O)O[C@@H]6O[C@@]4(C(=O)O5)[C@@]12O` (stereo not given in full), the viability is 53.4% (inactive).

Broadly, the viability is a read-out of living cells in per cent, often relative to untreated cells.
